Inconclusive results are not listed. Where a call stands in place of a potency, no number is given. Active and inactive are the calls of the source. Unless noted, calls come from the whole dose curve; as a rule, active = well fitted curve in the direction sought with a large enough effect; inconclusive = small, poorly fitted or top-dose-only effect, or another doubt; inactive = no such curve, though single readings can be large; an effect the other way counts as inactive or inconclusive.
Key:
[1] = system: Zika virus NS2B-NS3 protease (unlinked complex); assay: Primary screen GU Rhodamine qHTS for Zika virus inhibitors: Unlinked NS2B-NS3 protease assay (AID 1347159); note: potency is the fitted concentration of half-maximal effect; nearly all actives have a fitted effect of over 60% in size
Method in brief: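 Enzyme 25 nM in Tris-HCl pH 8.0 + 0.01% Tween 20; compounds up to 114 microM, 15 min RT dark; + Rhod110 substrate 1.5 microM; read t0 and 15 min; delta fluorescence → % inhibition → 4-parameter Hill fit.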

[2] = biological target: Calcium and integrin-binding protein 1 (Homo sapiens) (UniProt Q99828); assay: Primary qHTS for Identification of Calcium Integrin Binding Protein 1 (CIB1) Competitor (AID 1508620);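 note: GST tagged CIB1 binding a fluorescein labelled alphaIIb integrin peptide tracer; top concentration of the series differs between compounds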
Sequence of Calcium and integrin-binding protein 1 (Homo sapiens) (Q99828 whole entry, looked up): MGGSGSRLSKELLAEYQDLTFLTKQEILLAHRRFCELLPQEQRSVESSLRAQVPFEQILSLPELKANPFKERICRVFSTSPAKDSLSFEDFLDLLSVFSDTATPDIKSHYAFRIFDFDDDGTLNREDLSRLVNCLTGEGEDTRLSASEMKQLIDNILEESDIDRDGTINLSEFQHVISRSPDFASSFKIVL
Method in brief: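 Fluorescence polarization competition: CIB1-GST (1 uM final) preincubated with compound 15 min at room temperature, then FITC-labeled alphaIIb peptide (100 nM final) added for another 15 min. Polarization read at Ex 480/Em 540.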

[3] = Primary qHTS for inhibitors of nuclear receptor binding SET domain protein 2 (NSD2) in an isogenic RCH-ACV NSD2 p.E1099K mutant (9B) (AID 1645876); note: nearly all actives have a fitted effect of over 70% in size; note: potency is the fitted concentration of half-maximal effect
[4] = Primary qHTS for inhibitors of nuclear receptor binding SET domain protein 2 (NSD2) in an RCH-ACV wild type WT cells (2C) (AID 1645877); note: nearly all actives have a fitted effect of over 70% in size; note: potency is the fitted concentration of half-maximal effect
[5] = biological target: Luciferin 4-monooxygenase (Photinus pyralis) (UniProt P08659); assay: Primary firefly luciferase (FLuc) qHTS assay for identification of artifact compounds. (AID 1845220); note: nearly all actives have a fitted effect of over 60% in size
Method in brief: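 In this counter-screen for luciferase artifacts, test compounds met substrate (10 uM each luciferin and ATP) before 10 nM enzyme started the reaction. Light output was measured 5 min later.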

[6] = Primary fluorescence-based thiol-reactive (MSTI) qHTS assay for identification of artifact compounds. (AID 1845221);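 note: thiol-reactive compounds lower the probe fluorescence signal; nearly all actives have a fitted effect of over 65% in size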
Method in brief: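 A multi-concentration qHTS design tested compounds against 4 uM MSTI, pH 7.4 phosphate-buffered saline. Plates were protected from light for 1 h at room temperature before imaging fluorescence.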

[7] = system: Nanoluciferase (engineered Oplophorus gracilirostris luciferase); assay: Primary Nanoluciferase (NLuc) qHTS assay for identification of artifact compounds. (AID 1845222);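 note: NLuc secreted into diluted conditioned medium of S16 cells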
Method in brief: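 Using secreted nanoluciferase in S16 culture medium (0.22 um filtered, 1:55 dilution), compounds were preincubated 15 min at RT. Signal was generated with Nano-Glo reagent (1:100) over 5 min.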

[8] = biological target: Cytochrome P450 3A4 (Homo sapiens) (UniProt P08684); assay: qHTS Assay for Inhibitors and Substrates of Cytochrome P450 3A4 (AID 884); note: nearly all actives have a fitted effect of over 50% in size
Sequence of Cytochrome P450 3A4 (Homo sapiens) (P08684 whole entry, looked up): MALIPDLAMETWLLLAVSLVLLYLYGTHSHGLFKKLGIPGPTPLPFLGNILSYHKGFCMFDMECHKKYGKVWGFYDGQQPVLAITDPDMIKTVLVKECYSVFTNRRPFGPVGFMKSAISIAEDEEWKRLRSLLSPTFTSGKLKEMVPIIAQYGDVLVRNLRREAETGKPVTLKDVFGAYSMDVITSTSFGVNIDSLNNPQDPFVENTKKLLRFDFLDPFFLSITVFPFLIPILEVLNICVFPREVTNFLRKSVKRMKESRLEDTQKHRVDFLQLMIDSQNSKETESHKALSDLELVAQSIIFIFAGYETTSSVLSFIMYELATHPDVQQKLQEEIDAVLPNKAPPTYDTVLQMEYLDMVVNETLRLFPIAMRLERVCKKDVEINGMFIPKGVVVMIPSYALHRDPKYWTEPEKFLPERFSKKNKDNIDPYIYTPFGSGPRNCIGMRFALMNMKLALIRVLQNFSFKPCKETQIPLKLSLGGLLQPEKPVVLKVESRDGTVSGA
Method in brief: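 Luminescent readout of luciferin produced by CYP3A4 (20 nM) dealkylation of Luciferin-PPXE, 25 uM (its KM). NADPH-driven reaction ran 60 min at RT after 10 min compound preincubation; data scaled to 57 uM ketoconazole as 100% inhibition.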

[9] = Confirmation and Secondary Assay for Modulators of Hemoglobin Beta Chain Splicing at IVS2 654 locus (AID 910);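 note: per-well total GFP intensity by laser scanning cytometry after 2-day treatment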
Method in brief: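 HeLa cells stably carrying EGFP interrupted by mutant beta-globin IVS2-654 intron (CMV-driven) were treated with compound for 2 days at 37C; corrected splicing was scored as total peak GFP intensity per well (488 nm excitation, 500-520 nm emission).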

[10] = Confirmation and Secondary Assay for Modulators of Hemoglobin Beta Chain Splicing at IVS2 705 locus (AID 930);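 note: HeLa cells stably expressing the EGFP-705 splicing reporter; GFP fluorescence per well restored by corrected splicing of the IVS2-705 intron in EGFP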
Method in brief: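 Fluorescence gain (488 nm laser, 500-520 nm PMT) reflects restored correct splicing of a mutant IVS2-705 intron inside EGFP in stably transfected HeLa cells after 2-day compound treatment.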

[11] = biological target: Ubiquitin carboxyl-terminal hydrolase 1 (Homo sapiens) (UniProt O94782); assay: Inhibitors of USP1/UAF1: Pilot qHTS (AID 504865);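 note: rhodamine fluorescence freed from ubiquitin-rhodamine substrate followed over time; top concentration of the series differs between compounds; nearly all actives have a fitted effect of over 35% in size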
Sequence of Ubiquitin carboxyl-terminal hydrolase 1 (Homo sapiens) (O94782 whole entry, looked up): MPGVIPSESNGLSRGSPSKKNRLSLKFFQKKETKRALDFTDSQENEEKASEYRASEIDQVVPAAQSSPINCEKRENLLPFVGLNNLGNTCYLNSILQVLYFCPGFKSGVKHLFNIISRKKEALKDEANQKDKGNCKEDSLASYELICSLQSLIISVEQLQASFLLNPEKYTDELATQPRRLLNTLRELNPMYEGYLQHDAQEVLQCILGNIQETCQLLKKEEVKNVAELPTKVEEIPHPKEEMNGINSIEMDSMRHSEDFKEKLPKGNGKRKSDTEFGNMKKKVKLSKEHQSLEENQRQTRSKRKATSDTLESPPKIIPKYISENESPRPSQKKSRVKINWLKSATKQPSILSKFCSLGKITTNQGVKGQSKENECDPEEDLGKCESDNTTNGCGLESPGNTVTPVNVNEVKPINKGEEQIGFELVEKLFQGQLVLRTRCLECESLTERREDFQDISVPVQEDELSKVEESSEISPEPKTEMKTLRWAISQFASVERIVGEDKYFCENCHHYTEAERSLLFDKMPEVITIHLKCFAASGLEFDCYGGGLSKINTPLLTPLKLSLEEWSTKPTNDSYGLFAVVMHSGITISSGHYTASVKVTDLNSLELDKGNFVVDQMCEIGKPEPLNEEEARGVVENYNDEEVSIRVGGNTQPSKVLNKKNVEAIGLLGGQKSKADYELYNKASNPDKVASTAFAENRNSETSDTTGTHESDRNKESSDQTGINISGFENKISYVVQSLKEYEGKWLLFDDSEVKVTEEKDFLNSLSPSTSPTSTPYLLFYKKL
Method in brief: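 1nM USP1/UAF1 + cpd, 15 min RT; start w/ Ub-Rho 150nM final; kinetic FL 480/540 nm, 6 reads q60 s. Buffer 50mM HEPES pH 7.8, 0.5mM EDTA, 1mM TCEP, 0.01% Tween-20, 0.1 mg/ml BSA.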

[12] = NCATS anti-infectives library activity on HEK293 viability as a counter-qHTS vs the C. elegans viability qHTS (AID 1745854)
Method in brief: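 Cytotoxicity counter-screen to a worm viability qHTS: CellTiter-Glo luminescence read 10 min after reagent addition. Compounds (final up to 41.7 uM, a 1:5 dilution series) incubated 24 hr at 37C with 1,500 HEK293 cells per well; digitonin control.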

[13] = Confirmatory screen NINDS Rhodamine qHTS for Zika virus inhibitors (AID 1347161); note: potency is the fitted concentration of half-maximal effect; nearly all actives have a fitted effect of over 60% in size
Method in brief: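 In 10 mM Tris-HCl pH 8.0 containing 0.01% Tween 20, linked NS2B-NS3 protease (25 nM final) is exposed to test compounds for 15 min. Cleavage of 1.5 microM Rhodamine110 substrate is tracked by fluorescence over 15 min.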

[14] = system: Zika virus NS2B-NS3 protease (linked); assay: 384 well plate NINDS AMC confirmatory qHTS for Zika virus inhibitors (AID 1347163); note: potency is the fitted concentration of half-maximal effect; nearly all actives have a fitted effect of over 50% in size
Method in brief: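 Fluorescence at 355/460 nm was read after 25 minutes of cleavage of 30 microM Ac-VKTGKR-AMC at room temperature, in the dark. Before substrate addition, compounds (up to 1 mM final) sat ~15 minutes with 5, 30 or 60 nM linked protease. Signals were normalized to no-enzyme and no-inhibitor wells.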

[15] = AP1 Signaling Pathway (AID 357; active = well fitted curve in either direction with a large enough effect, not every such curve was filed as active;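 note: ME-180 reporter cells stimulated with EGF at its EC50 level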); details: ME-180 AP-1-bla reporter, EGF-induced, beta-lactamase ratio, 5 h
Method in brief: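 First, ME-180 AP-1-bla cells were cultured overnight at 37 °C in low-serum Opti-MEM. Next, titrated compounds with EC50 EGF were incubated 5 hours. Finally, CCF4 was added for 2.5 hours and the 460/530 nm ratio recorded.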

[16] = Stat Signaling Pathway (AID 446; active = well fitted curve in either direction with a large enough effect, not every such curve was filed as active;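 note: ME-180 cervical cancer cells given 40 pM IL-6 alongside compound; SIE-controlled beta-lactamase reporter measured as 460/530 nm FRET emission ratio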); details: ME-180 (cervical carcinoma) SIE beta-lactamase reporter, IL-6 stimulated, 5 h
Method in brief: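 Emission at 460 and 530 nm (excitation 405 nm) reports SIE-controlled beta-lactamase in ME-180 cells. Cells received compound with 40 pM IL-6 for 5 hrs at 37 C; data scaled between 300 pM IL-6 and 125 nM JAK-inhibitor controls.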

[17] = biological target: 3',5'-cyclic-AMP phosphodiesterase 4B (Homo sapiens) (UniProt Q07343); assay: qHTS Assay for Inhibitors of PDE-IV (AID 607; active = well fitted activation curve with a large enough effect in the main read-out, with a control signal flat, not every such curve was filed as active)
Sequence of 3',5'-cyclic-AMP phosphodiesterase 4B (Homo sapiens) (Q07343 whole entry, looked up): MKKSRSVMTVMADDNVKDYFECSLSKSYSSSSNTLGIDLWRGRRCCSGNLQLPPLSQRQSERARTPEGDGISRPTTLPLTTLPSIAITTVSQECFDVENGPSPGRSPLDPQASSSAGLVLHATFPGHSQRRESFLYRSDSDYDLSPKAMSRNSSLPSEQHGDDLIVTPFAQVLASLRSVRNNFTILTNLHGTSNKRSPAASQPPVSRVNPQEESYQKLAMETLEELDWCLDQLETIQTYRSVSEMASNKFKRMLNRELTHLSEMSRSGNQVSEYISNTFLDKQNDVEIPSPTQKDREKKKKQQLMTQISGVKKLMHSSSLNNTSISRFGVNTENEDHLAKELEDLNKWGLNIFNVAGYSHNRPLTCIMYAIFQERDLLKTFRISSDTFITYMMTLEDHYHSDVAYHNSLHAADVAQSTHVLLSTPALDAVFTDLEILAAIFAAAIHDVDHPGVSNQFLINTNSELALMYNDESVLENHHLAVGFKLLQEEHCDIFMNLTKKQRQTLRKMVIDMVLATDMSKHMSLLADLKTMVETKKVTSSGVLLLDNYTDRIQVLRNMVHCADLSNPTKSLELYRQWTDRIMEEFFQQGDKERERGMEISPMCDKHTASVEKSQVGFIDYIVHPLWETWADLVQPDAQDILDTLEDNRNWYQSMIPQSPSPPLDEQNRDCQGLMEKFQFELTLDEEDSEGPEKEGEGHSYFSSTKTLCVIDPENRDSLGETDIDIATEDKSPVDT
Method in brief: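 The readout is membrane depolarisation from a cAMP-sensing CNG channel, detected with a potential dye at ex 535/em 590. Cells were HEK293-derived (endogenous PDE-IV) at 1000 cells/well, titrated up to 22.9 uM final.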

[18] = Vero cells viability qHTS for Zika virus inhibitors (AID 1347167)
Method in brief: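 To flag cytotoxic protease inhibitors, viability is measured by ATP-dependent luminescence (CellTiter Glo) after cells attached overnight receive compound for 24 to 48 hours in DMEM with 4% FBS.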

[19] = biological target: Cytochrome P450 1A2 (Homo sapiens) (UniProt P05177); assay: p450-cyp1a2 (AID 410; calls by dose curve)
Sequence of Cytochrome P450 1A2 (Homo sapiens) (P05177 whole entry, looked up): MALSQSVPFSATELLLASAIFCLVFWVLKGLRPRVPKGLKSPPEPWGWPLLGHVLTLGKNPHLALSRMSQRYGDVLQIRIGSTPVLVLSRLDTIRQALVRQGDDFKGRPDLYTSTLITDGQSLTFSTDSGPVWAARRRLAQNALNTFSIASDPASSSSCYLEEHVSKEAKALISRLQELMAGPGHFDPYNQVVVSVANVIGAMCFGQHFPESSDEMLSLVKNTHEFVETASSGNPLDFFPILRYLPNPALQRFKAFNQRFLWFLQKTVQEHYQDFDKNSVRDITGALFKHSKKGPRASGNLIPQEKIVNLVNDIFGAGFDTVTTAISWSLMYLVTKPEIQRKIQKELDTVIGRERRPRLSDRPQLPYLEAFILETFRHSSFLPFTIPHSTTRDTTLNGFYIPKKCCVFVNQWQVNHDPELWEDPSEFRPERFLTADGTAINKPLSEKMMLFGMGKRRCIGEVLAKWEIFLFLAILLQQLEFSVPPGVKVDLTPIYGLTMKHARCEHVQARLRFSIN
Method in brief: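 Luminescent demethylation readout: Luciferin-ME (100uM, equal to Km) turned over by 20nM CYP1A2 for 60 min at room temperature after NADPH regeneration addition, following 10 min compound preincubation. Normalization used 57 uM furafylline as full inhibition.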

[20] = biological target: Cytochrome P450 3A4 (Homo sapiens) (UniProt P08684); assay: qHTS Assay for Activators of Cytochrome P450 3A4 (AID 885); note: nearly all actives have a fitted effect of over 65% in size; note: potency is the fitted concentration of half-maximal effect
Method in brief: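 Activators are scored by enhanced luminescence from CYP3A4 conversion of luciferin-PPXE (25uM, equal to KM) to luciferin, after 60 min at RT with an NADPH-regenerating system.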

O=C(CCCCCCC(=O)Nc1ccc(C2OC(CSc3nc(-c4ccccc4)c(-c4ccccc4)o3)CC(c3ccc(CO)cc3)O2)cc1)NO (stereo not drawn)
Potency [1]: 39.8 µM (active)
outcome [2]: inactive
Potency [3]: 5.15 µM (active)
Potency [4]: 3.65 µM (active)
Potency [5]: inactive
Potency [6]: inactive
Potency [7]: inactive

COc1cc(/C=C/C(=O)O)ccc1O
Potency [8]: inactive
outcome [9]: inactive
outcome [10]: inactive
Potency [11]: inactive

COc1c(O)cc2oc(-c3ccccc3)cc(=O)c2c1O
outcome [12]: inactive

CC[C@@H](C(=O)[C@H](C)[C@@H](O)[C@H](C)CCc1ccc(C)c(O)c1C(=O)O)C1O[C@@](CC)(C2CC[C@](O)(CC)[C@H](C)O2)C[C@@H]1C (stereo partly drawn)
Potency [13]: 9.84 µM (active)
Potency [14]: 158 µM (active)

CC[C@@H]1O[C@]2(C=C[C@@H]1C)C[C@H]1C[C@H](CC=C(C)[C@@H](O[C@@H]3C[C@H](OC)[C@H](O[C@@H]4C[C@H](OC)[C@H](O)[C@H](C)O4)[C@H](C)O3)[C@@H](C)C=CC=C3CO[C@@H]4[C@@H](O)C(C)=C[C@@H](C(=O)O1)[C@]34O)O2
activity change, negative = inhibition ([15]; at 17.2 µM (top of the series)): 6.2% (inactive)
activity, negative = inhibition ([16]; at 17.2 µM (top of the series)): -5.99% (inactive)
Potency [17]: inactive
Potency [18]: inactive

CCCCCCc1cc2cc(-c3nnc(-c4cccc(Cl)c4)o3)c(=O)oc2cc1O
Potency [13]: 3.55 µM (active)

CC1(C)CC[C@]2(C(=O)O)CC[C@]3(C)C(=CC[C@@H]4[C@@]5(C)C[C@@H](O)[C@H](O)C(C)(C)[C@@H]5CC[C@]43C)[C@@H]2C1
Potency [3]: inactive
Potency [4]: inactive
outcome [12]: inactive

C/C=C/C[C@@H](C)[C@@H](O)[C@H]1C(=O)N[C@@H](CC)C(=O)N(C)CC(=O)N(C)[C@@H](CC(C)C)C(=O)N[C@@H](C(C)C)C(=O)N(C)[C@@H](CC(C)C)C(=O)N[C@@H](C)C(=O)N[C@H](C)C(=O)N(C)[C@@H](CC(C)C)C(=O)N(C)[C@@H](CC(C)C)C(=O)N(C)[C@H](C(C)C)C(=O)N1C
Potency [5]: inactive
Potency [6]: inactive

COc1ccc(/C=C\C(=O)Nc2ccccc2C(=O)O)cc1OC
activity change, negative = inhibition ([15]; at 38 µM (top of the series)): -10.8% (inactive)
Potency [19]: inactive
activity, negative = inhibition ([16]; at 38 µM (top of the series)): 7.79% (inactive)
Potency [20]: inactive

N[C@H](C(=O)O)c1nn[nH]n1
Potency [19]: inactive
Potency [17]: inactive
Potency [11]: inactive

O[C@@H](c1ccccc1)C1CCN(CCc2ccccc2)CC1
Potency [8]: inactive
Potency [20]: 15.8 µM (active)

From PubChem BioAssay (NCATS)
